Experimental data taken from the supplement of paper PMC11732987, “Enantioselective OTUD7B fragment discovery through chemoproteomics screening and high-throughput optimisation” (Communications Chemistry, 2025).

Assays:
Experiment in all cases: log2 ratio of Biotin-Ahx-Ub-VS probe labelling (fragment/DMSO); higher = less target engagement (more negative = stronger competition), active = hit call of the paper (q ≤ 0.05, log2 ratio ≤ -1)
Conditions in all cases: compound concentration: 200 uM; treatment time: 3 h
[1] = target: USP16 (UniProt Q9Y5T5)
Procedure, shortened: (§1)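 Labelled DUBs were enriched with NeutrAvidin, digested with LysC and trypsin, and run by diaPASEF LC-MS/MS. The labelling used Biotin-Ahx-Ub-VS at 0.5 µM final for 1 h on HEK293T lysate (495 µg per sample) previously treated in triplicate with fragment at 200 µM or vehicle for 3 h. Values are average log2 fragment/vehicle ratios by unpaired t-test on global-median-normalised Spectronaut quantities of proteins with ≥2 unique peptides.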

[2] = target: T1, USP19 (UniProt O94966)
T1 sequence (whole entry): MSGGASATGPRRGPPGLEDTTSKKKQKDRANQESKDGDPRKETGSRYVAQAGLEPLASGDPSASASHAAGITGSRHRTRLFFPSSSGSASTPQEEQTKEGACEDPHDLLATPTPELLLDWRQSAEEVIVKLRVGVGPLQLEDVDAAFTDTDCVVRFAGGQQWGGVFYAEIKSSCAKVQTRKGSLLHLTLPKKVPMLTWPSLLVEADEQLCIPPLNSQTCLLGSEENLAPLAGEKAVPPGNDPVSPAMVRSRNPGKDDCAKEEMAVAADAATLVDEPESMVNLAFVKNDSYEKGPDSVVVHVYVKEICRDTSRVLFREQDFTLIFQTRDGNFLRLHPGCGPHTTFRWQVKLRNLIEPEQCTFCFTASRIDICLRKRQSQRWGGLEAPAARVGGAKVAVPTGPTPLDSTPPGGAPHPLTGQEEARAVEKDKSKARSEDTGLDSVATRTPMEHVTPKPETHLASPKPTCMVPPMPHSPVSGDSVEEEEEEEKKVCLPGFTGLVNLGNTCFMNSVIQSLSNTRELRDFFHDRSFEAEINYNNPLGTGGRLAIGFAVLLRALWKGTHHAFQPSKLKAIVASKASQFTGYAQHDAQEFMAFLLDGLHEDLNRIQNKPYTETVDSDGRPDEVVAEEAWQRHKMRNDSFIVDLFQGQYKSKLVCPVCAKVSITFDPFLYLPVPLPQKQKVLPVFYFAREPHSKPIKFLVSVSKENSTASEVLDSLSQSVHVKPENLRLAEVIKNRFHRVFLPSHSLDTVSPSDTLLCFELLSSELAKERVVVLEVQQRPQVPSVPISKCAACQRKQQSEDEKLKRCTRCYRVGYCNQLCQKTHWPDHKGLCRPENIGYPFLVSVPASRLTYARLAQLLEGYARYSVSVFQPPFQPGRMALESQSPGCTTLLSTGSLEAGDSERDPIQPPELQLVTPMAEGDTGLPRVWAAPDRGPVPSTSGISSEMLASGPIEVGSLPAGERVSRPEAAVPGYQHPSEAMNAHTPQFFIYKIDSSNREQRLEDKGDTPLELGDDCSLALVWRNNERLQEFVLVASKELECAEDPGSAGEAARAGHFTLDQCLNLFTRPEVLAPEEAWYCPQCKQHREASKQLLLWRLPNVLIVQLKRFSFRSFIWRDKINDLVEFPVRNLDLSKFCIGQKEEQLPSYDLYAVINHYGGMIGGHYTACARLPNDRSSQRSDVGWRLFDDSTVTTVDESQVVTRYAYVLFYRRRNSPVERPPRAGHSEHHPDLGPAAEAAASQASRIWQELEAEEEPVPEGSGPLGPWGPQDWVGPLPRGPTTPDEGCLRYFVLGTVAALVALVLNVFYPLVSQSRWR
Procedure, shortened: as §1

[3] = target: USP24 (UniProt Q9UPU5)
Procedure, shortened: as §1

[4] = target: T2, USP25 (UniProt Q9UHP3)
T2 sequence (whole entry): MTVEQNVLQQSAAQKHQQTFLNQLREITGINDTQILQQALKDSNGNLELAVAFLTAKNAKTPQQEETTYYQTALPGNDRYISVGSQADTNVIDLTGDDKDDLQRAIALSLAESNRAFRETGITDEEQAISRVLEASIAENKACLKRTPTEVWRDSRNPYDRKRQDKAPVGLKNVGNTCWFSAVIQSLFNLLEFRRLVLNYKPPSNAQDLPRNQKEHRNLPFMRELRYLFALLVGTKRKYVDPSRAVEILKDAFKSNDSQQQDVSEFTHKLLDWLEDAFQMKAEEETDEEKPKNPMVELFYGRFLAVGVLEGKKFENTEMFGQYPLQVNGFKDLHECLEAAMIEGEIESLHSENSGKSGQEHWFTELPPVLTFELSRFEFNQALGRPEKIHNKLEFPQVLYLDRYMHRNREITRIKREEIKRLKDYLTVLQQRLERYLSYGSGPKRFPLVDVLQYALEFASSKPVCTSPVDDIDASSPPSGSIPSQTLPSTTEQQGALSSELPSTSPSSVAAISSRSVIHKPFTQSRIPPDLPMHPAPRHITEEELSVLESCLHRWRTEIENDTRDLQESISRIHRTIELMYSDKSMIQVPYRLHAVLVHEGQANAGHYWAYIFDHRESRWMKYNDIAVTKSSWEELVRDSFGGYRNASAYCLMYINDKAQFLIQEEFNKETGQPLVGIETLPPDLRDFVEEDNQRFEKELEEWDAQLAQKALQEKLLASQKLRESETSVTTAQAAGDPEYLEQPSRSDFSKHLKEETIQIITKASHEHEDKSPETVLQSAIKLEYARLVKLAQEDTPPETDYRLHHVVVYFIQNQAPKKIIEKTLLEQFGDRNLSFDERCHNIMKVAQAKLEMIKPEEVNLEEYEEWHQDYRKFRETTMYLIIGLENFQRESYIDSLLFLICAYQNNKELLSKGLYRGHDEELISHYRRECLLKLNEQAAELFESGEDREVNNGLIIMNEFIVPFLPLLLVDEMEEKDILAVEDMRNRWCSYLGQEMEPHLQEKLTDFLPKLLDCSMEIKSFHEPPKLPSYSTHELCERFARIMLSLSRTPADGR
Procedure, shortened: as §1

[5] = target: T3, USP28 (UniProt Q96RU2)
T3 sequence (whole entry): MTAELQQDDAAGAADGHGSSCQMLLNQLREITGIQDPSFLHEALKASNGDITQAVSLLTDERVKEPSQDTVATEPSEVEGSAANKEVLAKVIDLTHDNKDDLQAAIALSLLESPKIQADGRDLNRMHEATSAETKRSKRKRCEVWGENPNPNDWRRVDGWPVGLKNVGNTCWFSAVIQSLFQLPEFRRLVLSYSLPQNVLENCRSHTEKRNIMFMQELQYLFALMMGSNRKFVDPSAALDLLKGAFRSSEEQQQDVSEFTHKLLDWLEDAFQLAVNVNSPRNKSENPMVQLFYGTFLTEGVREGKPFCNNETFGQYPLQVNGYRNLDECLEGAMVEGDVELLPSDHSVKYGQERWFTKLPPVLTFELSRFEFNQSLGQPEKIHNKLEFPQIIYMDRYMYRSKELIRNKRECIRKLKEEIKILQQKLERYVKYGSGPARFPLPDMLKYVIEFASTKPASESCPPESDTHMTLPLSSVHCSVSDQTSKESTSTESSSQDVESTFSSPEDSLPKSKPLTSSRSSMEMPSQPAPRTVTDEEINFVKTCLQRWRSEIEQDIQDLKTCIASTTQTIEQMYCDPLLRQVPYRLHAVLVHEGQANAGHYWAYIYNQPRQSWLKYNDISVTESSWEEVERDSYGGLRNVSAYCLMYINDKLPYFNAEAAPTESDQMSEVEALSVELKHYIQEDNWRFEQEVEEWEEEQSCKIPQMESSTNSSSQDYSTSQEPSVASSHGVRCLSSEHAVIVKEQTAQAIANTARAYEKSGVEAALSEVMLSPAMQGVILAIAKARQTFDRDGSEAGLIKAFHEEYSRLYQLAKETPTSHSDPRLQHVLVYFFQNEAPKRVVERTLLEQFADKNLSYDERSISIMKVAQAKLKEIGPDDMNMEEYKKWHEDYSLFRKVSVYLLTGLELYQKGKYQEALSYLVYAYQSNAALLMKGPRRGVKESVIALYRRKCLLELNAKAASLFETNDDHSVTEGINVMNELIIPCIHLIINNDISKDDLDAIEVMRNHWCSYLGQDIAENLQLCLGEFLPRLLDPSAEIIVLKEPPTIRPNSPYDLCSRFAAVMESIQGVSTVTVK
Procedure, shortened: as §1

Measured: log2 ratio of Biotin-Ahx-Ub-VS probe labelling

USP24, sequence (Q9UPU5 whole entry): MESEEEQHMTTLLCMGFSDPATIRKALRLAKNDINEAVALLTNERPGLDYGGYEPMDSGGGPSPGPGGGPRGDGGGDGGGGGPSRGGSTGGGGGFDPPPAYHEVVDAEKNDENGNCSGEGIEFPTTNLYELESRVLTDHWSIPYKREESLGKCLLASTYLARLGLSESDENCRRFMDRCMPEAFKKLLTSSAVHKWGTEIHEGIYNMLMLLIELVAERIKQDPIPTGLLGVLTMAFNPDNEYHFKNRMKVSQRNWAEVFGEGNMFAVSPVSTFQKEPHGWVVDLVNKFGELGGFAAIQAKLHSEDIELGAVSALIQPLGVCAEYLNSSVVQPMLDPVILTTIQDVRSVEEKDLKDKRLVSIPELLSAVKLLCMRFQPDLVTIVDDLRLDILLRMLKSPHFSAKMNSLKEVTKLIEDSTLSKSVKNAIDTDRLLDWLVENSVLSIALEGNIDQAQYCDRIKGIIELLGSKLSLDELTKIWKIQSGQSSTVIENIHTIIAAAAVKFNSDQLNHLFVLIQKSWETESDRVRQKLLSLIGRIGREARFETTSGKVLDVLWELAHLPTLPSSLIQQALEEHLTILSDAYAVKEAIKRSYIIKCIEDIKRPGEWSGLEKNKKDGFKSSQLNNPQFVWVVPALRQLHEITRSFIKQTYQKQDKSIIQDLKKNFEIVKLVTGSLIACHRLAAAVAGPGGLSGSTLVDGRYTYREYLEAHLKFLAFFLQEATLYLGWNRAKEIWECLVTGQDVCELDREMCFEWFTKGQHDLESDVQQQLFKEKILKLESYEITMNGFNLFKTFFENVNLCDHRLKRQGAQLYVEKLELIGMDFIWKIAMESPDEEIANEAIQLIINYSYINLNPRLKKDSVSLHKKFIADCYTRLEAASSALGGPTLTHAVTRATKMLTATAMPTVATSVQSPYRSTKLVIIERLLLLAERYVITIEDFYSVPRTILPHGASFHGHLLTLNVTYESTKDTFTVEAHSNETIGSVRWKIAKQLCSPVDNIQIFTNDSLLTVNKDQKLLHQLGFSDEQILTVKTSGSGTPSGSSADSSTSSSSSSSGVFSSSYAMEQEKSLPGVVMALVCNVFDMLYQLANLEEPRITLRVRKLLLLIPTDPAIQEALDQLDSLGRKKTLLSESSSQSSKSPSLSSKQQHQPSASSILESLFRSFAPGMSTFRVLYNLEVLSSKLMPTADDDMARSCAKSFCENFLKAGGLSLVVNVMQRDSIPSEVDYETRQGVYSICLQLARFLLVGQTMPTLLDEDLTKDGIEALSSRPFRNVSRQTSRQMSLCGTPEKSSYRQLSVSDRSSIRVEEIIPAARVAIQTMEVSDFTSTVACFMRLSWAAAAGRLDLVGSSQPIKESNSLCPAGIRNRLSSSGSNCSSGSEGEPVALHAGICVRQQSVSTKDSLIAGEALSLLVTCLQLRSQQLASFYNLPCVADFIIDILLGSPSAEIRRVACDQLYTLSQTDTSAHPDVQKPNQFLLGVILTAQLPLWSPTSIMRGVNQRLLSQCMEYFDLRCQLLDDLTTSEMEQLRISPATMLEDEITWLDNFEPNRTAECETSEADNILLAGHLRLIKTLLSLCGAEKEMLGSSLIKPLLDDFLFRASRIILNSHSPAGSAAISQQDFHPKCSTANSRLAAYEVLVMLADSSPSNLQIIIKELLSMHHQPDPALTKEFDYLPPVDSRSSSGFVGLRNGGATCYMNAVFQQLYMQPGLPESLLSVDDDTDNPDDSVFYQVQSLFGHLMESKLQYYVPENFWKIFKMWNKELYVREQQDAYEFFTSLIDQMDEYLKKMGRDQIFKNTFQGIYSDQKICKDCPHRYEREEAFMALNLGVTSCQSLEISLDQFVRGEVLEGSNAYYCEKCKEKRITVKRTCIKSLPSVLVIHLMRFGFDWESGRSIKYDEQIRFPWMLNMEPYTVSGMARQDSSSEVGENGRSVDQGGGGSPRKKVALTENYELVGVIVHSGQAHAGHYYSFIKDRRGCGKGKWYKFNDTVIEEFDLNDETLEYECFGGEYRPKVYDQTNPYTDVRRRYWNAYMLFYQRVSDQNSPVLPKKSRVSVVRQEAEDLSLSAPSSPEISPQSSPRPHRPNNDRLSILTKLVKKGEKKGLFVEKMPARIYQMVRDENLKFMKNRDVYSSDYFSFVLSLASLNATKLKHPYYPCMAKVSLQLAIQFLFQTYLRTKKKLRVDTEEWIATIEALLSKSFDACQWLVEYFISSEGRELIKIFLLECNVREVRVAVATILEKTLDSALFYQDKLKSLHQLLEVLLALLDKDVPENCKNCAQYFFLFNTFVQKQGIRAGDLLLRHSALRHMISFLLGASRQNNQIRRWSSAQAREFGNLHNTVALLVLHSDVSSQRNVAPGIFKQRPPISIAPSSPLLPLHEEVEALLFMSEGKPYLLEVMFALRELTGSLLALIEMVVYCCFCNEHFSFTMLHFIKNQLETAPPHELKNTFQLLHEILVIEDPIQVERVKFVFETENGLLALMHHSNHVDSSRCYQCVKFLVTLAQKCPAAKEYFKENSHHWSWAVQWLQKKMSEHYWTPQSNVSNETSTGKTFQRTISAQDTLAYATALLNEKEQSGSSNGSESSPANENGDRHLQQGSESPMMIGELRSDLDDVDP
USP16, sequence (Q9Y5T5 whole entry, looked up, the tested form may be a part): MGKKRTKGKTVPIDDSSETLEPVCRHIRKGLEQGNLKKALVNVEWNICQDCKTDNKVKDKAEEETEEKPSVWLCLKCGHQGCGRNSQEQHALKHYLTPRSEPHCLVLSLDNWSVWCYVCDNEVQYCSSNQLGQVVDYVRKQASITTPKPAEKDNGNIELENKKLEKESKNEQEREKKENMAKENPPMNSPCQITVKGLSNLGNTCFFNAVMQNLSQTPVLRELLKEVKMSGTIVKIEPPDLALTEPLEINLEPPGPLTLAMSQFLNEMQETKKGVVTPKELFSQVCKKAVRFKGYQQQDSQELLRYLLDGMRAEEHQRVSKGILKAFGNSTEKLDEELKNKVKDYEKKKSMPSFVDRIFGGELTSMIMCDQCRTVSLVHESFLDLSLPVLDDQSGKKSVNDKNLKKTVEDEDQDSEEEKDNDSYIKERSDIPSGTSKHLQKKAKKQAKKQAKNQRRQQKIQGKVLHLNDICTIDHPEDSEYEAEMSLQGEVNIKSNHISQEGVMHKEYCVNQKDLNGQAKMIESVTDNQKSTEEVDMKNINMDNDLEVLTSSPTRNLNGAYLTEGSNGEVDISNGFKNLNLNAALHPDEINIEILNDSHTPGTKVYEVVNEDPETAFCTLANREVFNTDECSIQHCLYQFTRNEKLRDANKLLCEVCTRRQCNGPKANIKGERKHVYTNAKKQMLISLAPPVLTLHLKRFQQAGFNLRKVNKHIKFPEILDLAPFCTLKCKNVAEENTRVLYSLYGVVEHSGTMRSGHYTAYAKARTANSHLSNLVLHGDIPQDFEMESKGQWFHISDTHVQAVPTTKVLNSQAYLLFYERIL

Cc1cccn2cc(CCNC(=O)CCl)nc12.Cl
inactive: [1] -0.607 | [2] -0.279 | [3] -0.29 | [4] -0.0777 | [5] -0.334
